Data taken from PubChem BioAssay AID893 (National Center for Advancing Translational Sciences (NCATS), 2007).
Where “and” joins values, the source holds several entries; their conditions need not be identical. Equal values may be shown once. The campaign covered roughly 75,000 compounds. About 5,700 (7.6%) were called active. Entries that show only a call come without a potency. Another 7% or so got no clear call; they are omitted. The sample as a whole holds a higher share of actives than the screen did. A number with no mark means an inactive call. The call rests on the fitted dose curve; in most records, active means well fitted inhibition curve with a large enough effect; inconclusive means small, poorly fitted or top-dose-only effect; inactive means no such curve, though single readings can be large or run the other way.

These compounds were tested against 3-hydroxyacyl-CoA dehydrogenase type-2 (Homo sapiens) (UniProt Q99714) (assay: qHTS Assay for Inhibitors of HSD17B4, hydroxysteroid (17-beta) dehydrogenase 4). Settings: recombinant HSD17B10, NADH fluorescence kinetic; series mostly up to 57.1 µM.
Procedure, shortened: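 His-tagged E. coli-expressed HADH2 at 20 nM in 100 mM Tris-HCl pH 9.0 with 0.01 % Tween-20, preincubated 15 min with compound at room temperature. Reaction with 1 mM NAD+ and 90 uM beta-hydroxybutyryl coenzyme A; NADH fluorescence (360/450 nm) read kinetically over 4 min, last minus first point.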
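Further: the protocol describes HADH2 (HSD17B10) and not the HSD17B4 of the title; nearly all actives have a fitted effect of over 70% in size.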
Potency means the concentration at half of the fitted maximal effect.

| SMILES | Potency | activity change, negative = inhibition |
| --- | --- | --- |
| O=C1NC(c2cc3c(cc2Cl)OCO3)Oc2ccccc21 (stereo unspecified) | 31.6 µM (active) | – |
| Cc1cc(C)n(-c2nc(SCC(=O)N3CCCC3)c3c4c(sc3n2)CCCC4)n1 | inactive | – |
| COc1ccc(-c2nc(CS(=O)CC(=O)NCc3ccccn3)c(C)o2)cc1 (stereo unspecified) | inactive | – |
| COc1ccc(/C=C/NC(=O)c2ccc(OC)cc2)cc1 | – | 7.09% [at 11.4 µM] |
| COC(=O)c1c(NC(=O)CSc2nncs2)sc2c1CCCCC2 | inactive | – |
| CN1C(C)(C)CC(NC(=O)CCC(=O)NC2CC(C)(C)N(C)C(C)(C)C2)CC1(C)C | inactive | – |
| Cn1c(=O)n2n(c1=O)[C@H]1[C@H](O)[C@H]3O[C@H]3C(=O)[C@H]1CC2 | – | -7.54% [at 11.4 µM] |
| O=c1[nH]c(-c2ccccc2)c(-c2ccccc2)[nH]1 | 31.6 µM (active) | – |
| CC(C)(O)CCC(O)[C@@](C)(O)C1CC[C@]2(O)C3=CC(=O)C4CC(O)C(O)C[C@]4(C)C3CC[C@]12C (stereo partly specified) | inactive | – |
| CCOC(=O)c1ccc(N2C(=O)CC(N3CC(C)OC(C)C3)C2=O)cc1 (stereo unspecified) | inactive | – |
| O=C(Cn1c(=O)sc2ccccc21)Nc1nc2c(s1)CCCC2 | inactive | – |
| O=Cc1c(Cl)cccc1Cl | inactive | – |
| CCOC(=O)c1c(NC(=O)CCC(=O)NCc2ccco2)sc2c1CCCC2 | inactive | – |
| CCS(=O)(=O)N1CCCC(C(=O)NCc2ccc(C)cc2)C1 (stereo unspecified) | inactive | – |
| O=C(Nc1ccccc1)Nc1ccccc1C(=O)NCc1ccco1 | inactive | – |
| COc1ccc(C(=O)Nc2nncs2)c(OC)c1 | inactive | – |
| CC1(C)Cc2cccc(OCC(=O)Nc3nccs3)c2O1 | inactive | – |
| Cn1c(=O)n(CCc2ccccc2)c(=O)c2c1nc1n2CCCN1c1ccccc1 | inactive | – |
| CN1CCc2nc(-c3ccccc3)c(-c3ccccc3)cc2C1 | – | 2.91% [at 11.4 µM] |
| O=C(Nc1cccc(C(=O)N2CCCC2)c1)c1ccccc1 | inactive | – |
| Cc1cccc2cc(CN(Cc3ccc4c(c3)OCO4)Cc3nnnn3C3CCCC3)c(=O)[nH]c12 | inactive | – |
| COC(=O)c1ccc(S(=O)(=O)c2ccc(C(=O)OC)s2)s1 | inactive | – |
| COc1ccccc1N1CCN(CCN2C(=O)c3ccccc3C(C)(C)C2=O)CC1 | inactive | – |
| O=S(=O)(N1CCOCC1)N1CCN(c2ccccc2F)CC1 | inactive | – |
| O=C(C1CCCO1)N(Cc1ccccc1)c1ccccc1 (stereo unspecified) | inactive | – |
| O=C(Nc1nnc(CCc2ccccc2)s1)C1CCCO1 (stereo unspecified) | inactive | – |

| SMILES | Potency | activity change, negative = inhibition |
| --- | --- | --- |
| COc1ccc2nc(NC(=O)c3ccc(Br)s3)sc2c1 | 31.6 µM (active) | – |
| COc1ccc(-n2c(SCC(=O)OC(C)C)nnc2-c2ccccn2)cc1 | inactive | – |
| CCOC(=O)N1CCC(NC(=O)Cc2cn(C)c3ccccc23)CC1 | inactive | – |
| CC1C(c2ccccc2)=[N+]([O-])C2(CCCC2)N1O (stereo unspecified) | inactive | – |
| Cc1ccc(NC(=O)c2cccc(N(C)C)c2)cc1NC(=O)c1ccc(O)cc1 | 31.6 µM (active) | – |
| CCOc1ccc2nc(NC(=O)CSc3nc4c(c(=O)n(C)c(=O)n4C)n3CC)sc2c1 | inactive | – |
| CCOC(=O)[C@]1(C(/C=C/c2ccco2)NC(=O)OC)CCCC1=O (stereo partly specified) | – | -2.18% [at 11.4 µM] |
| O=c1cc(CSc2ccc(Cl)cc2)nc(N2CCOCC2)[nH]1 | inactive | – |
| CCCCc1c(O)nc2n(c1=O)CCS2 | inactive | – |
| CCOc1ccc(NC(=O)Nc2cc(C)ccc2OC)cc1 | inactive | – |
| CC(=O)N(Cc1cccs1)C1CCOC(C)(C)C1 (stereo unspecified) | inactive | – |
| CCOC(=O)C1=C(CC)Nc2ccccc2N=C1NC(=O)c1cccc(S(=O)(=O)N2CCCC2)c1 | inactive | – |
| Cc1ccc(S(=O)(=O)N(C)CC(=O)N2CCc3ccccc32)cc1 | inactive | – |
| O=C(CC1NCCNC1=O)Nc1ccc(Oc2ccccc2)cc1 (stereo unspecified) | inactive | – |
| COc1ccc(OC)c(CNC(=O)CCc2nc(-c3cccs3)no2)c1 | inactive | – |
| O=c1c(O)c(-c2ccc(O)cc2)oc2ccccc12 | 25.1 µM (active) | – |
| COc1ccc(C(=O)OCC(=O)c2ccc(C)c(S(=O)(=O)N3CCOCC3)c2)cc1OC | inactive | – |
| O=C(OCc1nnc(-c2ccccc2)o1)c1ccc2c(c1)C(=O)N(CCc1ccccc1)C2=O | inactive | – |
| Cc1c2c(nc3ccccc13)-c1cccc(=O)n1C2 | 7.94 µM (active) | – |
| Cc1cc(C)c2[nH]c(=O)c(C(c3nnnn3Cc3ccc4c(c3)OCO4)N3CCCC3)cc2c1 (stereo unspecified) | inactive | – |
| N#Cc1nc(COc2ccc(Cl)cc2)oc1N1CCCC1 | inactive | – |
| C#CCCCCCCCCCCCCCCCC(=O)O | 15.8 µM (active) | – |
| CCOC(=O)C1=C(C)NC(=O)N(C(C)=O)C1c1ccc(Cl)cc1 (stereo unspecified) | inactive | – |
| CCC(C)NC(=O)C1CCC(=O)N1Cc1ccc(C)cc1 (stereo unspecified) | inactive | – |
| COC(=O)c1ccc(/C=N\n2c(C)nnc2C)cc1 | inactive | – |
| CCCS(=O)(=O)N1CCN(C(=O)c2cccs2)CC1 | inactive | – |

| SMILES | Potency | activity change, negative = inhibition |
| --- | --- | --- |
| CC(C)c1ccc2c(c1)c(SC(C)(C)C)c(CC(C)(C)C(=O)O)n2Cc1ccc(Cl)cc1 | 10 µM (active) and 3.98 µM (active) | – |
| COc1cc(OC)c(NC(=O)c2ccc(Br)o2)cc1Cl | inactive | – |
| CCOC(=O)c1cc(-c2ccc(Cl)s2)nc2c1c(C)nn2C | 31.6 µM (active) | – |
| Cc1nc2cnc(N3CCNCC3)nc2n(Cc2ccc(F)cc2)c1=O | 25.1 µM (active) | – |
| C=C1C([C@@]2(C)C(OC(C)=O)CC(=O)O[C@@](C)(COC(C)=O)C2CC(=O)OC)C(OC=O)C(OC(=O)C(O)C(C)CC)[C@]2(C)C(c3ccoc3)CC(=O)C12O (stereo partly specified) | inactive | – |
| Cc1ccc(SCCN2C(=O)NC(C)(C)C2=O)cc1 | inactive | – |
| CCNC(=O)N1CCNC(=O)C1CC(=O)Nc1ccc(C(=O)OCC)cc1 (stereo unspecified) | inactive | – |
| CCCCNC(=O)c1c[nH]c2ccc(S(=O)(=O)Nc3ccc(OCC)cc3)cc2c1=O | inactive | – |
| COc1cccc(Nc2ncc3ncc(=O)n(C4CC4)c3n2)c1 | inactive | – |
| COc1ccc(NC(=O)Nc2cccc3cccnc23)cc1 | inactive | – |
| CN1CCN(Cc2c(O)ccc3c2oc(=O)c2ccccc23)CC1 | inactive | – |
| O=C(Nc1ccccc1F)C1C2C=CC3(O2)C1C(=O)N(c1cccnc1)C3C(=O)NC1CCCCC1 (stereo unspecified) | inactive | – |
| Cc1ccc(NC(=O)C2CCCN(S(=O)(=O)c3c(C)noc3C)C2)c(C)c1 (stereo unspecified) | inactive | – |
| CCn1c(=N)n(CC(=O)c2cccc(OC)c2)c2ccccc21 | inactive | – |
| Fc1ccc2[nH]c3c(N4CCSCC4)ncnc3c2c1 | 25.1 µM (active) | – |
| CCn1c(SCC(=O)NCC2CCCO2)nc2cc(S(=O)(=O)N3CCCCC3)ccc21 (stereo unspecified) | inactive | – |
| O=C(CSc1nc2ccccc2o1)N1CCN(c2ccc(Cl)cc2)CC1 | inactive | – |
| COc1cc2nc(N3CCN(C(=O)[C@@H]4CCCO4)CC3)nc(N)c2cc1OC | 12.6 µM (active) | – |
| CC1(C)C=CC(=O)[C@]2(C)C1CC(=O)[C@]1(C)C2CC[C@@]2(C)C(c3ccoc3)OC(=O)C3OC321 (stereo partly specified) | inactive | – |
| COc1cc2c(cc1NC(=O)CN1CCN(S(=O)(=O)c3ccc(F)cc3)CC1)oc1ccccc12 | 3.16 µM (active) | – |
| O=C(COc1ccc(S(=O)(=O)NCCc2ccccc2)cc1)N1CCCC1 | inactive | – |
| C[C@@H]1/C=C\CC(=O)OC[C@H]2O[C@@H](C=C[C@@H]2O)[C@H](C)/C=C\CC(=O)OC[C@H]2O[C@H]1C=C[C@@H]2O | – | -0.26% [at 11.4 µM] |
| COC(=O)[C@@]1(Cc2ccc(F)cc2)[C@H]2c3cc(C(=O)N4CCCC4)n(Cc4ccc(OC(F)(F)F)cc4)c3C[C@H]2CN1C(=O)c1ccccc1 | inactive | – |
| COC(=O)N1CCC2(CCCN(Cc3ccccc3OC)C2)CC1 | inactive | – |
| O=C(Nc1ccncc1)c1c(F)cccc1F | inactive | – |
| C=CCOC(=O)C(C(C)=O)C(NC(=O)OC)c1ccccc1 (stereo unspecified) | – | 10.6% [at 11.4 µM] |

| SMILES | Potency | activity change, negative = inhibition |
| --- | --- | --- |
| CCN(Cc1nc2ccccc2c(=O)[nH]1)Cc1cc(=O)oc2cc(C)c(C)cc12 | inactive | – |
| CCOC(=O)N1CCN(C(=O)C2CC(c3ccc(F)cc3)=NO2)CC1 (stereo unspecified) | inactive | – |
| C=CCc1cccc2cc(C(=O)OCC)c(=O)oc12 | 31.6 µM (active) | – |
| COC(=O)C1C(=O)CC(C)(O)C(C(=O)OC)C1c1ccc2c(c1)OCO2 (stereo unspecified) | inactive | – |
| Cc1ccc(S(=O)(=O)NCc2nc3ccccc3c(=O)n2N)cc1 | inactive | – |
| Cc1cc(C(=O)COC(=O)CCCN2C(=O)c3ccccc3C2=O)c(C)n1C | inactive | – |
| COc1ccc(OC)c(Nc2nc(-c3ccc(O)c(O)c3)cs2)c1 | 7.94 µM (active) | – |
| Cc1cc(C)c2c(n1)nn1c(N3CCOCC3)cc(C)nc21 | 12.6 µM (active) | – |
| CN(C)CCCNC(=O)c1ccc2[nH]c3ccccc3c2c1 | 20 µM (active) | – |
| CC1C(O)CC2C(C(=O)O)=CO[C@@H](O[C@H]3OC(CO)C(O)C(O)C3O)C21 (stereo partly specified) | inactive | – |
| COCc1nc2ccccc2n1Cc1ccccc1Br | inactive | – |
| C/C(=C\C(=O)c1cccnc1)Nc1ccc(C)c(C)c1 | inactive | – |
| O=c1c(-c2ccc(F)c(F)c2)nc2cncnc2n1-c1ccccc1 | inactive | – |
| O=C(CN1C(=O)CCS(=O)(=O)c2ccccc21)NCc1ccc(F)cc1 | inactive | – |
| O=C(CCCN1C(=O)C2C3C=CC(C3)C2C1=O)N1CCN(c2ccccc2)CC1 (stereo unspecified) | inactive | – |
| ON=C1/C(=N\O)CC2(C/C1=N/O)OCCO2 | inactive | – |
| CCCCOCCCNC(=O)c1ccccc1OCC | inactive | – |
| Cc1cc2nc3c(=O)[nH]c(=O)nc-3n(C[C@H](O)[C@H](O)[C@H](O)CO)c2cc1C | 15.8 µM (active) | – |
| COc1ccc(Cl)cc1S(=O)(=O)N1CCN(CC(=O)C(C)(C)C)CC1 | inactive | – |
| COCCn1c(C)cc(C(=O)CSc2ncnc3sc4c(c23)CCC4)c1C | inactive | – |
| CCCCOC(=O)c1ccc(N2C(=O)CC(N3CCN(C/C=C/c4ccccc4)CC3)C2=O)cc1 (stereo unspecified) | inactive | – |
| CCN(CC)C(=O)c1sc(NC(=O)c2ccco2)c(C#N)c1C | inactive | – |
| Cn1c(CNC(=O)C(C)(C)C)nc2ccccc21 | inactive | – |
